An excerpt weighted towards active compounds, which were near 8.8% of everything screened.
KB-3-1 tox: KB-3-1 parental cell cytotoxicity; KB-3-1 viability, CellTiter-Glo ATP luminescence, 72 h; Potency, µM (doses to about 46.1 µM), actives largely listed as cytotoxic; 400,000 compounds, 1.4% hits; AID 1347075; note: potency is the fitted concentration of half-maximal effect; nearly all actives have a fitted effect of over 60% in size
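Parental KB-3-1 adenocarcinoma cells in phenol-red-free DMEM with 10% FBS were pin-treated with compounds at several concentrations, incubated 72 h at 37 °C, and viability read by CellTiter-Glo luminescence; concentration-effect curves were fitted after normalization.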
HT1080 IDH1KD tx: HT-1080 IDH1 knockdown cell toxicity (counter line); AID 686971; Potency, µM (top dose mostly 46.1 µM), for inactives: at the highest dose activity, negative = toxicity, usual class: cytotoxic; HT-1080 IDH1 knockdown viability, ATP luminescence, 48 h; 360,000 compounds, 2% hits;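 note: potency is the fitted concentration of half-maximal effect; 0% = DMSO wells and -100% = cell-free medium wells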
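Luminescent ATP read-out (CellTiter-Glo, 10 min at room temperature) after 48 h compound exposure at 37 °C gave viability of IDH1-knockdown HT-1080 cells. Activity was normalised to DMSO and cell-free wells, then fitted as concentration-response curves.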
HT1080-NT tox: kills 2HG-producing HT-1080-NT fibrosarcoma cells; HT-1080-NT fibrosarcoma viability, CellTiter-Glo ATP luminescence, 48 h; Potency, µM (series often up to 46.1 µM), inactives show at the highest dose activity, negative = less viability, actives largely listed as cytotoxic; 360,000 compounds, 1.6% hits;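 note: NT is the 2HG producing partner of a matched IDH1 knockdown line; potency is the fitted concentration of half-maximal effect; 0% = DMSO-treated cells and -100% = media-only wells without cells; nearly all actives have a fitted effect of over 55% in size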
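Read-out is CellTiter-Glo luminescence after 10 minutes at room temperature, following 48 hours' compound treatment of HT-1080-NT cells (750 cells/well, RPMI, 5% FBS, 37 degrees C).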
IL-1B inflam inh: blocks inflammasome-driven IL-1 beta release | THP-1 LPS/ATP IL-1B secretion, AlphaLISA, 16 h; hits give low values | activity change, % at 57.5 µM | 360,000 compounds, 4.7% hits | AID 743279; in the data active = activity change below about -50%; inconclusive = mostly about -30% to -49%
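THP-1 cells pretreated 1 hr with compounds (up to 57.5 uM final), then stimulated with LPS (250 ng/mL final) plus ATP (1.25 mM final); secreted IL-1B measured by AlphaLISA after 16 hr, decreased signal indicating inhibition.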
KB-V1 MDR tox: kills drug-selected multidrug resistant KB-V1 cells; KB-V1 MDR cells viability, CellTiter-Glo, 72 h; Potency, µM (top dose mostly 46.1 µM), usual class: cytotoxic; 400,000 compounds, 3.4% hits; note: potency is the fitted concentration of half-maximal effect; nearly all actives have a fitted effect of over 60% in size
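Readout: CellTiter-Glo luminescence, 10 min after addition. Cells: KB-V1 MDR subline, 72 h at 37 degrees C with compound. Analysis: corrected, normalized data fitted to concentration-effect curves.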
Numbers without * were called inactive; i = inactive; ? = inconclusive; · = not tested or not shown; [ ] = remark or other dose. Unless noted, calls come from the whole dose curve; as a rule, active = well fitted curve in the direction sought with a large enough effect; inconclusive = small, poorly fitted or top-dose-only effect, or another doubt; inactive = no such curve, though single readings can be large; an effect the other way counts as inactive or inconclusive. Unless noted, % is set by controls: 0 for no effect and ±100 for the full control effect.

SMILES	KB-3-1 tox	HT1080 IDH1KD tx	HT1080-NT tox	IL-1B inflam inh	KB-V1 MDR tox
N#C/C(=N\Nc1ccc(F)cc1)C(=O)C1CC1	i	-10.4%	-10.3%	16.0	i
CCN(CC)CCN(C(=O)c1ccc2c(c1)OCCO2)c1nc2cc(C)cc(C)c2s1	·	-16.6%	-5.1%	-57.2*	·
COc1cc(C2C(C(C)=O)=C(O)C(=O)N2Cc2ccccc2)ccc1O (stereo not drawn)	i	7.3%	15.4%	-9.6	i
CC(OC(=O)C1CCN(S(=O)(=O)c2ccc(C(C)(C)C)cc2)CC1)C(=O)N1CCOCC1 (stereo not drawn)	i	3.2%	5.3%	2.8	16.4µM*
CCN(CC)S(=O)(=O)c1ccc(NC(=O)c2ccc(OCC3CCCO3)cc2)cc1 (stereo not drawn)	i	?	-18.2%	?	14.6µM*
COc1ccccc1-c1nnc2sc(COc3ccc(F)cc3)nn12	i	-16.9%	-11.9%	-66.8*	i
CN(C)C(=O)CNC(=O)CN1C(=O)NC2(CCCc3sccc32)C1=O (stereo not drawn)	i	17.1%	15.5%	-64.7*	i
Cc1ccc2nc(SC(C)C(=O)Nc3cccc([N+](=O)[O-])c3)[nH]c2c1 (stereo not drawn)	?	-8.3%	-6.3%	-73.3*	4.11µM*
COc1ccc(C(CNC(=O)c2cc(F)c(F)c(F)c2F)N2CCOCC2)cc1 (stereo not drawn)	i	-5.7%	-7.7%	-95.2*	i
CCOc1ccccc1NC(=O)CSc1nc2ccccc2c2nc(CCn3cncc3C)nn12	i	·	·	·	i
COc1cc(Cn2c3ccc(NC(=O)CCc4ccc(O)cc4)cc3c(=O)n2C)ccc1F	5.8µM*	?	?	0.0	i
COc1cc(Br)c(/C=C/c2ccc3cccc(O)c3n2)cc1OC	i	-17.5%	-29.8%	-6.3	i
CC(C)CC(C(=O)NC1CCCC1)N(Cc1ccc2c(c1)OCO2)C(=O)c1snc(C(N)=O)c1N (stereo not drawn)	i	1.0%	-0.6%	15.6	i
Cc1ccc(S(=O)(=O)N2C[C@H]3n4c(=O)ccc(=O)n4C[C@H](OC(=O)NCC4CCCCC4)[C@@]3(O)C2)cc1	?	?	20.6µM*	-108.9*	i
O=C(Nc1ccc(S(=O)(=O)N2CCOCC2)cc1)c1ccccc1F	i	4.6%	-14.0%	-7.4	i
CC1CN(CC(O)c2ccc(Br)cc2)CCO1 (stereo not drawn)	i	0.7%	?	5.7	i
CCOc1ccc(NC(=O)CC2C(=O)N(c3ccccc3)C(=O)N2C2CCCCC2)cc1 (stereo not drawn)	i	·	·	·	i
CCOC(=O)[C@]12CCCC=C1N(Cc1ccc3c(c1)OCO3)C(=O)[C@H](CC(=O)N1CCCC1)C2	i	0.3%	1.4%	18.4	i
Cc1nc(CC(=O)c2ccc(O)cc2O)cs1	i	-12.4%	-0.2%	11.0	i
O=C(CCCCCNc1nc(=S)[nH]c2ccccc12)NCCc1c[nH]c2ccccc12	i	3.8%	0.7%	-78.0*	?
COc1ccc(-c2c(C)nn3c(N)c(C#N)cnc23)cc1OC	i	-17.8%	-4.6%	-2.0	9.2µM*
Cc1cccc(N=N/C(=C\O)C(=O)c2ccc(Br)cc2)c1	?	?	?	-84.8*	?
Nc1nc2ccccc2n1CCOc1ccccc1Cl	i	?	?	-79.9*	?
COc1cccc(C(=O)NCCS(=O)(=O)NCCCc2ccccc2)c1	i	0.2%	5.7%	0.0	16.4µM*
COCCN(CCOC)c1nc(-c2ccc(C)cc2)nc2ccccc12	i	-19.2%	-28.7%	-5.5	?
SMILES	KB-3-1 tox	HT1080 IDH1KD tx	HT1080-NT tox	IL-1B inflam inh	KB-V1 MDR tox
CCc1ccc(NC(=O)CCc2c(C)nn(-c3ccc(N4CCCCC4)nn3)c2C)cc1	i	-0.3%	-3.1%	-16.7	i
O=C(C1CCC1)N1CCN(c2ccc(Cl)cc2)CC1	i	5.8%	9.9%	-11.1	i
CC(C)Cn1cnc2c(SCc3ccccc3)nc(N)nc21	i	-13.4%	-13.6%	-50.5*	i
COc1cc2c(NC3CCN(C)CC3)nc(N3CCCN(C)CC3)nc2cc1OCCCCCN(C)C	?	·	·	·	i
CCCCn1c(SCC(=O)N2CCN(c3ccccc3)CC2)nc2ccsc2c1=O	i	?	?	-22.8	8.2µM*
COc1ccc(NC(=O)Nc2sc3nc4n(c(=O)c3c2C)CCC(C)CC4)cc1OC (stereo not drawn)	i	·	·	·	?
O=S(=O)(Nc1ccc(O)c(Sc2nc3ccccc3s2)c1)c1ccc(F)cc1	i	?	-24.6%	-6.6	i
COc1ccc(C2c3c4c(n(C)c3CCN2C)CCN(C)C4c2ccc(OC)cc2)cc1 (stereo not drawn)	i	?	?	-54.7*	i
COC(=O)c1cccc(Nc2ncnc3ccc(C)cc23)c1	i	-4.5%	-1.7%	13.2	?
O=C1CC(c2ccccc2)Cc2[nH]c(=O)c(-c3nc(-c4ccc(F)cc4)cs3)cc21 (stereo not drawn)	4.61µM*	·	·	·	i
COc1ccc(-c2csc(NC(=O)c3ccccc3C(=O)O)n2)cc1	i	0.3%	4.9%	-7.5	i
CC(C)CC(N)c1csc(Nc2ccc(C(F)(F)F)cn2)n1 (stereo not drawn)	?	?	18.4µM*	-54.0*	16.4µM*
Cc1c(Cl)cccc1NC(=O)CSc1ccc(-c2ccccn2)nn1	i	·	·	·	i
Cc1cc(Nc2cccc(Br)c2)n2c(nc3ccccc32)c1C#N	8.2µM*	·	·	·	?
Cc1nnc(SCCn2c(Br)nc3c2c(=O)n(C)c(=O)n3C)s1	i	20.2%	-0.9%	7.5	?
CCOc1ccc2c(c1)nc(SCC(=O)c1cccs1)n2C	i	3.2%	4.7%	12.2	?
Cc1cccn2c(=O)c3cc(C(=O)NC4CCCCC4)c(=N)n(Cc4ccccc4)c3nc12	?	-17.7%	-3.9%	-86.4*	?
COc1ccc2c(c1)c1c(c(=O)n(Cc3ccccc3)c(=O)n1CC(=O)Nc1cc(C)cc(C)c1)n2C	i	·	·	·	i
Cc1ccc(C(=O)N2CCN(Cc3ccc4c(c3)OCO4)CC2)o1	i	-1.3%	9.3%	-16.1	i
COc1cc(C)c(NC(=S)Nc2cccc(Cl)c2C)cc1OC	i	5.2%	6.2%	-21.4	i
O=c1oc(C2(O)CCCCC2)cc2ccccc12	i	-1.1%	0.1%	18.8	i
COC(=O)NCC(c1ccco1)N1CCN(c2ccccc2)CC1 (stereo not drawn)	i	1.6%	3.1%	-6.7	i
COc1ccc(CCNC(=S)N2CCC(C(=O)c3ccc(F)cc3)CC2)cc1OC	?	?	-17.0%	-12.9	4.11µM*
CCOc1ccc(CCNC(=O)c2cc3c(-c4cccc(OC)c4)nn(C)c3s2)cc1OCC	?	·	·	·	23.1µM*
CCC(=O)N(CC)C1=C(O)c2ccccc2C(=O)C1=O	i	?	-13.7%	0.0	i
